Screens (PubChem)
Compounds with a hit are over-represented: about 3.1% of the library has one in this group of screens.
Pin1 inhibitor: human Pin1 inhibition; AID 504891; 0.009% of 390,000 active; Pin1 FP peptide displacement, HiFluor488, 10 min; Potency, µM (series often up to 115 µM), without a hit: at the top dose activity, negative = inhibition, usual class: inhibitors; active means well fitted inhibition curve with a large enough effect in the polarisation, with a control signal flat, not every such curve was filed as active; inconclusive means small, poorly fitted or top-dose-only effect, or effect the other way, or a change in a side signal; inactive means no such curve, though single readings can be large or run the other way; the % refers to the polarisation; further: on the % scale 0 is the no-effect control and ±100 the full control effect
PLK1 PBD inh: inhibitors of human PLK1 polo-box domain binding; P53350; Plk1 PBD binding of FITC phosphopeptide, fluorescence polarization; Potency, µM, for inactives: max response, negative = inhibition, actives largely listed as inhibitors; 2.8% of 360,000 active; AID 720504; further: series mostly up to about 57 µM; on the % scale 0 is the no-effect control and ±100 the full control effect; nearly all actives have a fitted effect of over 65% in size
ASM inhibitor: blocks human secretory acid sphingomyelinase; placental ASM, HMU-PC fluorogenic substrate, 60 min; Potency, µM (titrated, usually from 57.5 µM), for the others: top-dose activity change, negative = inhibition, actives largely listed as inhibitors; 0.006% of 340,000 active; AID 504937
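qHTS format. ASM enzyme prepared from human placenta hydrolyses the fluorogenic substrate HMU-PC0 (9 uM final) over 60 min at 37 °C after a 10 min compound preincubation.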
VDR inhibitor: inhibitors of human vitamin D receptor; P11473; VDR-SRC2-3 peptide fluorescence polarization, 2 h; Potency, µM, without a hit: max response, negative = inhibition, hits mostly inhibitors; 0.93% of 400,000 active; further: on the % scale 0 is the no-effect control and ±100 the full control effect
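After 23 nl compound addition and a short centrifugation, plates sat for 2 hours at ambient temperature; polarization of fluorescence then indicated loss of VDR binding to peptide SRC2-3.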
TDP1 block: inhibitors of human tyrosyl-DNA phosphodiesterase TDP1. Q9NUW8. recombinant TDP1, AlphaScreen DNA substrate cleavage. Potency, µM (top dose mostly 130 µM), for inactives: at the highest dose activity change, negative = inhibition, most hits filed as inhibitors. 0.28% of 350,000 active. AID 485290; further: on the % scale 0 is the no-effect control and ±100 the full control effect; nearly all actives have a fitted effect of over 40% in size
Target sequence (Q9NUW8 whole entry, looked up): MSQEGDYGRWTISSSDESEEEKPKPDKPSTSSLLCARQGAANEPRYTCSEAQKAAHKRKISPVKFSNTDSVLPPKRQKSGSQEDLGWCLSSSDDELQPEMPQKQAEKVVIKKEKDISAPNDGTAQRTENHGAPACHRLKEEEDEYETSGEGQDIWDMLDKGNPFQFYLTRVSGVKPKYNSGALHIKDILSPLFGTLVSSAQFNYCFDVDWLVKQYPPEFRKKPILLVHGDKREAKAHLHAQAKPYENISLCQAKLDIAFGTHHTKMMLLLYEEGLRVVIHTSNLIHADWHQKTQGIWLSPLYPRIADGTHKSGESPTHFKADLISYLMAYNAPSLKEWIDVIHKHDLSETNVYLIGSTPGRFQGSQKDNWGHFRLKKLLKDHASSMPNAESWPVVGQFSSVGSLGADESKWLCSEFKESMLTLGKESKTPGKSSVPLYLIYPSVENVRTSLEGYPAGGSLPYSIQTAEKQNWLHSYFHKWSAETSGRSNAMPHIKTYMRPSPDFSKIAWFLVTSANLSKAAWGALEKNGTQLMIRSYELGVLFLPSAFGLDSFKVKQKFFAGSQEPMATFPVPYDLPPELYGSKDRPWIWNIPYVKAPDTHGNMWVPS
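AlphaScreen read-out: signal falls as enzyme removes the 3' tyrosine-FITC from a 5'-biotinylated DNA oligo (15 nM, 5 min, RT). Enzyme was E. coli-made recombinant Tdp1 at 1 nM, exposed to compound for 15 min beforehand; beads 10 ug/ml, 10 min.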
Tb PFK inh-1: inhibitors of T. brucei phosphofructokinase; T. brucei PFK, ADP-Glo luminescence; Potency, µM (highest dose often 57.5 µM), for inactives: at the top dose activity, negative = inhibition, actives largely listed as inhibitors; 0.17% of 330,000 active;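 further: 0% = uninhibited 1x PFK enzyme wells and -100% = no-enzyme wells; nearly all actives have a fitted effect of over 60% in size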
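1.25 nM PFK with 0.5 mM F6P and 0.1 mM ATP in 0.1 M TEA pH 8.0, 5 mM MgCl2, incubated 45 min at room temperature; ADP measured by ADP-Glo luminescence; compounds titrated up to 57 uM.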
TbPFK ATP: orthogonal confirmation of T. brucei phosphofructokinase inhibitors; Potency, µM (highest dose often 57.5 µM), for the others: top-dose inhibition; shares compounds with Tb PFK inh-1; AID 504636; Tb PFK enzyme, ATP depletion, Kinase-Glo Plus luminescence; 47% of 1,100 active; calls by dose curve; further: nearly all actives have a fitted effect of over 60% in size
Tb PFK inh-2: validation of T. brucei phosphofructokinase inhibitors; 41% of 1,100 active; shares compounds with Tb PFK inh-1; Potency, µM (titrated, usually from 57.5 µM), for inactives: at the highest dose activity change, negative = inhibition, actives largely listed as inhibitors; purified T. brucei PFK, ADP-Glo luminescence, 45 min;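 further: plate controls were full PFK enzyme control for no effect and no enzyme control for full effect; nearly all actives have a fitted effect of over 60% in size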
The depositor's hits bear a star; [ ] = remark or other dose. Unless noted, the call rests on the fitted dose curve; in most records, active means well fitted curve in the direction sought with a large enough effect; inconclusive means small, poorly fitted or top-dose-only effect, or another doubt; inactive means no such curve, though single readings can be large; an effect the other way counts as inactive or inconclusive. Potency means the concentration at half of the fitted maximal effect.

Screening COc1ccc(C2CN(C)CC2C(=O)c2ccc(F)cc2)cc1Cl (centres undefined) returned Pin1 inhibitor 1%, PLK1 PBD inh -6%, ASM inhibitor -1%, VDR inhibitor -5%, TDP1 block -4% and Tb PFK inh-1 -7%.
`c1ccc2c(c1)OC[C@@H](C1=NCCN1)O2` gave VDR inhibitor -7% and TDP1 block 17%[56.1 µM].
Screening COc1ccccc1/C=C/C(=O)NCC(=O)N/N=C/c1ccccc1[N+](=O)[O-] returned Pin1 inhibitor 7%, PLK1 PBD inh -18%, ASM inhibitor -1%, VDR inhibitor -11%, TDP1 block 6%, Tb PFK inh-1 inconclusive, TbPFK ATP -32% and Tb PFK inh-2 inconclusive.
For O=c1ccnc(NCCc2ccccc2)[nH]1 the results were Pin1 inhibitor 6%, PLK1 PBD inh 3%, ASM inhibitor 2%, VDR inhibitor 10%, TDP1 block 8%, Tb PFK inh-1 9.5µM*, TbPFK ATP 21µM* and Tb PFK inh-2 27µM*.
Cc1ccc(NC(=O)CN2C(=O)N/C(=C/c3cccn3-c3ccc(C(=O)O)cc3)C2=O)cc1 was read as PLK1 PBD inh 11µM*, ASM inhibitor -13%, VDR inhibitor -9%, TDP1 block 0.89µM*, Tb PFK inh-1 inconclusive, TbPFK ATP 1.7µM* and Tb PFK inh-2 inconclusive.
Screening CCOc1ccc(C(C)=O)cc1N1C(=O)C2C3C=CC(O3)C2C1=O (centres undefined) returned Pin1 inhibitor 9%, PLK1 PBD inh 27µM*, ASM inhibitor 2%, VDR inhibitor 22µM*, TDP1 block 2%, Tb PFK inh-1 inconclusive, TbPFK ATP -20% and Tb PFK inh-2 inconclusive.
Screening COc1ccccc1N1C(=O)NC(=O)C(CCc2ccncc2)(CCc2ccncc2)C1=O returned Pin1 inhibitor 2%, PLK1 PBD inh 1%, ASM inhibitor 4%, VDR inhibitor 4%, TDP1 block 2% and Tb PFK inh-1 0%.
Screening O=C(c1cc2cc([N+](=O)[O-])ccc2oc1=O)n1cccn1 returned Pin1 inhibitor -25%, PLK1 PBD inh 0%, ASM inhibitor -4%, VDR inhibitor -1%, TDP1 block -3%, Tb PFK inh-1 inconclusive, TbPFK ATP -1% and Tb PFK inh-2 19%.
NC(=O)[C@H](Cc1ccccc1)NC(=O)[C@H](Cc1c[nH]c2ccccc12)NC(=O)[C@@H]1CCCN1C(=O)[C@@H](N)Cc1ccc(O)cc1 was read as TDP1 block 1%.
Screening CC(C)(OOC(C)(C)c1ccccc1)c1ccccc1 returned TDP1 block 5%.
Cc1ccc(-c2csc(Nc3ccc(S(N)(=O)=O)cc3)n2)o1 was read as Pin1 inhibitor 13%, PLK1 PBD inh inconclusive, ASM inhibitor -18%, VDR inhibitor -15%, TDP1 block 9%, Tb PFK inh-1 11µM*, TbPFK ATP inconclusive and Tb PFK inh-2 inconclusive.
CCC(=O)c1cn(Cc2ccc(C#N)cc2)c2ccccc12 was read as Pin1 inhibitor -10%, PLK1 PBD inh -1%, ASM inhibitor -1%, VDR inhibitor -19%, TDP1 block 2% and Tb PFK inh-1 -2%.
For CC(=O)C[C@@H](c1ccccc1)c1c(O)c2ccccc2oc1=O the results were VDR inhibitor -3% and TDP1 block 8%.
Screening CC(c1cccs1)N(Cc1ccco1)C(=O)Nc1ccc(Cl)c(Cl)c1 (centres undefined) returned Pin1 inhibitor 2%, PLK1 PBD inh 2%, ASM inhibitor -5%, VDR inhibitor -4%, TDP1 block 7%, Tb PFK inh-1 inconclusive, TbPFK ATP 10% and Tb PFK inh-2 -2%.
For COc1ccc(NC(=O)N2CCC3(CC2)CCN(C(=O)Oc2ccccc2)CC3)cc1 the results were VDR inhibitor 6%.
For Cc1ccc([N+](=O)[O-])cc1NC(=O)Nc1ccc(S(N)(=O)=O)cc1 the results were Pin1 inhibitor inconclusive, PLK1 PBD inh -5%, ASM inhibitor -18%, VDR inhibitor 5%, TDP1 block 4%, Tb PFK inh-1 12µM*, TbPFK ATP 13µM* and Tb PFK inh-2 27µM*.
For Cc1ccc(NC(=O)Nc2ccc(S(N)(=O)=O)cc2)cc1 the results were Pin1 inhibitor -5%, PLK1 PBD inh -7%, ASM inhibitor -1%, VDR inhibitor -12%, TDP1 block -3%, Tb PFK inh-1 21µM*, TbPFK ATP 13µM* and Tb PFK inh-2 inconclusive.
COc1ccc(N=C2SC(C(N)=O)CC(=O)N2Cc2ccc3c(c2)OCO3)cc1 (centres undefined) was read as Pin1 inhibitor -2%, PLK1 PBD inh -15%, ASM inhibitor -2%, VDR inhibitor 0%, TDP1 block -3%, Tb PFK inh-1 inconclusive, TbPFK ATP 1.7µM* and Tb PFK inh-2 inconclusive.
Screening COC(=O)c1sccc1NC(=O)c1ccc(C#N)cc1 returned Pin1 inhibitor inconclusive, PLK1 PBD inh -22%, ASM inhibitor 2%, VDR inhibitor 25% and Tb PFK inh-1 -10%.
`CC(=O)N1C[C@H](O)C[C@H]1C(=O)O` gave Pin1 inhibitor -1%, PLK1 PBD inh inconclusive, ASM inhibitor -2%, VDR inhibitor -11% and Tb PFK inh-1 -1%.
`O=C(/C=C/c1ccc(Cl)cc1)N[C@@]12CCC(=O)[C@@H]3Oc4c(O)ccc5c4[C@@]31CCN(CC1CC1)C2C5` gave VDR inhibitor 1% and TDP1 block 6%.
[O-][Br+2]([O-])O was read as TDP1 block 13%.
O=P(c1ccccc1)(c1ccccc1)N1CC2(CC2)CC(O)(c2ccccc2)C1 (centres undefined) was read as TDP1 block 3%.
`O=c1[nH]c(O)c(C=Nc2ccccc2Sc2ccccc2)c(=O)[nH]1` gave Pin1 inhibitor 0%, PLK1 PBD inh -15%, ASM inhibitor 2%, VDR inhibitor 3%, TDP1 block -7% and Tb PFK inh-1 -3%.
